About 79,000 compounds went through this panel and 15% of them were active in at least one assay; those are over-represented in the sample as a whole. A number with no mark means an inactive call. Cut-off read from the data, not from the text of the source: active = growth inhibition above about 70%; inactive = the rest.

One assay is described as follows: NCI Yeast Anticancer Drug Screen. Data for the mlh1 strain (AID 171).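 Note: 0% = growth of vehicle-treated control cultures of the same strain.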 Particulars: S. cerevisiae mlh1 strain growth inhibition; at 1.2 µM; hits give high values. The gist of the method: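 Inhibition values reflect reduced yeast growth in the presence of compound, referenced to vehicle controls, using a strain chosen for its alteration in DNA repair or cell cycle control.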
`CN(C)CC(CN(C)C)C(=O)/C=C/c1ccc(Cl)cc1Cl`: the growth inhibition is -3%.
The same measure, in the same setting: next, `c1ccc2c(c1)ccn2CCc1c[nH]c2ccccc12`: -18%; `Cc1ccccc1NC(=O)c1c(C)oc2c1C(=O)c1ccccc1C2=O`: -2%.
Same read-out and setting: the value for `CC(C)OC(=O)NNc1c(Cl)cc(Cl)cc1Cl` was -2%; that for `COc1ccc2nc3cccc([N+](=O)[O-])c3c(NCCNCCO)c2c1` was 1%; that for `COc1ccc2c(c1)CCCC(Br)C2=O` (stereo not given) was 26%.
Regarding `CCC(OC(C)=O)C1CC(C(C)C)CCC1C` (stereo not given), the growth inhibition was 0%.
Consider `O=S(=O)(c1cccc(C(F)(F)F)c1)N1c2ccccc2-n2cccc2C1c1cccnc1` (stereo not given), for which the growth inhibition is -43%.
As to `c1ccc(-c2cc(C3CO3)c3ccccc3n2)cc1` (stereo not given), the growth inhibition was -1%.
The same measure, in the same setting: the value for `COc1ccc(/C=C2\SC(=S)N(/C=C3\C(=O)N(c4ccccc4)N=C3C)C2=O)cc1OC` was 0%; that for `CC1=CC(=C(c2ccc(N)c(C)c2)c2ccc(N)c(C)c2)C=CC1=N` was 7%; that for `CC1C(c2ccccc2)SC(=N)N1C` (stereo not given) was -1%.
Same read-out and setting: next, `CC(/C=C/c1ccc([N+](=O)[O-])o1)=N/N1CC(CN2CCOCC2)OC1=O` (stereo not given): -14%; `C=CC(C)(C)N1C(=O)C(C(C)=O)=C(O)C1Cc1c[nH]c2ccccc12` (stereo not given): -6%.
Still for that read-out and setting: next, `O=C1c2cccc3cccc(c23)C(=O)N1CCNCCN1C(=O)c2cccc3cccc(c23)C1=O`: 0%; `Cc1ccc([N+](=O)[O-])c2c(NCCC[N+](C)(C)[O-])c3ccccc3nc12`: 26%; `COC(=O)C(Cc1c[nH]c2ccccc12)N1CN(C)c2ccccc2C1=O` (stereo not given): 2%.
As for `O=C(/N=N/C(=O)Oc1ccccc1)Oc1ccccc1`, the growth inhibition is -70%.
With `COc1cc([C@@H]2c3cc4c(cc3[C@@H](NC(=O)NO)[C@H]3COC(=O)[C@H]23)OCO4)cc(OC)c1O`, the growth inhibition was 0%.
Still for that read-out and setting: the value for `CCOC(=O)/C(=C/c1cccc(Cl)c1)N(CC)CC` was 18%; that for `CC(C)OC(=O)NNc1cccc(Cl)c1` was -1%.
Regarding `CCC(=O)C1=C(O)c2cc(OC)ccc2CC1C(=O)OC` (stereo not given), the growth inhibition was -5%.
With `O=S(=O)(NC1CCCC(c2ccccc2)C1)c1ccccc1` (stereo not given), the growth inhibition was -2%.
Still for that read-out and setting: the value for `COc1ccc2nc3cccc([N+](=O)[O-])c3c(NCCCCCC(=O)O)c2c1` was 23%.
On the same count and under the same terms, the value for `CCO/C=C1\SC(=S)N(c2ccc(OCC)cc2)C1=O` was -8%.
Same read-out and setting: next, `COc1cc(OC)c(CSCC(NC(=O)OCC2c3ccccc3-c3ccccc32)C(=O)O)c(OC)c1` (stereo not given): 3%; `COC(=O)c1ccccc1N=NNc1cccc(SC)c1`: 2%; `CC1=NN(C(=O)c2ccccc2O)C(=O)/C1=C/c1ccco1`: 12%.
As for `COc1ccccc1NC(=O)c1ccc(Cl)cc1`, the growth inhibition is 0%.
For the compound `CC(C)=CCC/C(C)=C/CN1C(=O)C=CC1=O`, the growth inhibition is -8%.
The same measure, in the same setting: the value for `O=C1CSC(c2ccccc2)N1c1ccc(-c2ccc(-n3c(-c4ccccc4)nc4ccccc4c3=O)cc2)cc1` (stereo not given) was -1%; that for `N#CC1OB(O)c2ccccc21` (stereo not given) was 7%; that for `O=C(NCCNCCNC(=O)c1cc(-c2ccccc2)nc2ccccc12)c1cc(-c2ccccc2)nc2ccccc12` was -2%.
Same read-out and setting: next, `Brc1ccc(B2Nc3ccccc3N2)cc1`: 0%; `CCOP(=O)(OCC)/C(C#N)=C/c1cccc(Oc2ccccc2)c1`: -2%.

The assay is the same for the next values; noted with them: S. cerevisiae mlh1 strain growth inhibition; at 3.7 µM; hits give high values.
For `CN(C)CC(CN(C)C)C(=O)/C=C/c1ccc(Cl)cc1Cl`, the growth inhibition is -5%.
`c1ccc2c(c1)ccn2CCc1c[nH]c2ccccc12`: the growth inhibition is -14%.
The same measure, in the same setting: the value for `Cc1ccccc1NC(=O)c1c(C)oc2c1C(=O)c1ccccc1C2=O` was -8%; that for `CC(C)OC(=O)NNc1c(Cl)cc(Cl)cc1Cl` was -1%.
Still for that read-out and setting: next, `COc1ccc2nc3cccc([N+](=O)[O-])c3c(NCCNCCO)c2c1`: 21%; `COc1ccc2c(c1)CCCC(Br)C2=O` (stereo not given): 23%; `CCC(OC(C)=O)C1CC(C(C)C)CCC1C` (stereo not given): 1%.
For `O=S(=O)(c1cccc(C(F)(F)F)c1)N1c2ccccc2-n2cccc2C1c1cccnc1` (stereo not given), the growth inhibition was -15%.
Same read-out and setting: next, `c1ccc(-c2cc(C3CO3)c3ccccc3n2)cc1` (stereo not given): -1%.
The same measure, in the same setting: next, `COc1ccc(/C=C2\SC(=S)N(/C=C3\C(=O)N(c4ccccc4)N=C3C)C2=O)cc1OC`: 3%; `CC1=CC(=C(c2ccc(N)c(C)c2)c2ccc(N)c(C)c2)C=CC1=N`: 10%.
On the same count and under the same terms, next, `CC1C(c2ccccc2)SC(=N)N1C` (stereo not given): -2%; `CC(/C=C/c1ccc([N+](=O)[O-])o1)=N/N1CC(CN2CCOCC2)OC1=O` (stereo not given): -6%.
As for `C=CC(C)(C)N1C(=O)C(C(C)=O)=C(O)C1Cc1c[nH]c2ccccc12` (stereo not given), the growth inhibition was 0%.
On the same count and under the same terms, the value for `O=C1c2cccc3cccc(c23)C(=O)N1CCNCCN1C(=O)c2cccc3cccc(c23)C1=O` was -3%; that for `Cc1ccc([N+](=O)[O-])c2c(NCCC[N+](C)(C)[O-])c3ccccc3nc12` was 11%.
As to `COC(=O)C(Cc1c[nH]c2ccccc12)N1CN(C)c2ccccc2C1=O` (stereo not given), the growth inhibition is 0%.
On the same count and under the same terms, the value for `O=C(/N=N/C(=O)Oc1ccccc1)Oc1ccccc1` was -85%; that for `COc1cc([C@@H]2c3cc4c(cc3[C@@H](NC(=O)NO)[C@H]3COC(=O)[C@H]23)OCO4)cc(OC)c1O` was -2%; that for `CCOC(=O)/C(=C/c1cccc(Cl)c1)N(CC)CC` was 13%.
The same measure, in the same setting: next, `CC(C)OC(=O)NNc1cccc(Cl)c1`: 4%.
Consider `CCC(=O)C1=C(O)c2cc(OC)ccc2CC1C(=O)OC` (stereo not given), for which the growth inhibition is -1%.
On the same count and under the same terms, the value for `O=S(=O)(NC1CCCC(c2ccccc2)C1)c1ccccc1` (stereo not given) was 0%; that for `COc1ccc2nc3cccc([N+](=O)[O-])c3c(NCCCCCC(=O)O)c2c1` was 63%.
Still for that read-out and setting: the value for `CCO/C=C1\SC(=S)N(c2ccc(OCC)cc2)C1=O` was -12%; that for `COc1cc(OC)c(CSCC(NC(=O)OCC2c3ccccc3-c3ccccc32)C(=O)O)c(OC)c1` (stereo not given) was 9%; that for `COC(=O)c1ccccc1N=NNc1cccc(SC)c1` was 4%.
Regarding `CC1=NN(C(=O)c2ccccc2O)C(=O)/C1=C/c1ccco1`, the growth inhibition was 32%.
The same measure, in the same setting: next, `COc1ccccc1NC(=O)c1ccc(Cl)cc1`: 1%; `CC(C)=CCC/C(C)=C/CN1C(=O)C=CC1=O`: 15%; `O=C1CSC(c2ccccc2)N1c1ccc(-c2ccc(-n3c(-c4ccccc4)nc4ccccc4c3=O)cc2)cc1` (stereo not given): -2%.
Still for that read-out and setting: the value for `N#CC1OB(O)c2ccccc21` (stereo not given) was -5%; that for `O=C(NCCNCCNC(=O)c1cc(-c2ccccc2)nc2ccccc12)c1cc(-c2ccccc2)nc2ccccc12` was 1%.
Still for that read-out and setting: next, `Brc1ccc(B2Nc3ccccc3N2)cc1`: 6%; `CCOP(=O)(OCC)/C(C#N)=C/c1cccc(Oc2ccccc2)c1`: 9%.

Source of the values: PubChem BioAssay (NCI).
